Source: the OligoGym collection
Note: reference of the scale not given here.

What follows are sequences tested against SRPK1 (assay: pooled miR-30 sensor sort-seq; sequence = guide strand). Conditions: shRNA.
Work on TATTCTTTGACATTTTGTCAGC yielded a sensor-assay potency score (higher = more potent) of -0.83. Work on TACAATAATCATTAGGATCTTC yielded a sensor-assay potency score (higher = more potent) of -0.347. TTCCATAAGCGTTTGATCCTGG showed a sensor-assay potency score (higher = more potent) of 0.385. TAGCATTATGTAGATCCTCTTT gave a sensor-assay potency score (higher = more potent) of -0.224. TTTAAAGTCATCTAGTAGTTGA was tested, and the sensor-assay potency score (higher = more potent) was -0.439. TTCGCTTCTCTAGTAATTCTGC was tested, and the sensor-assay potency score (higher = more potent) was 0.131. TATGTGTTCCATTAACTCCTGA was tested, and the sensor-assay potency score (higher = more potent) was -0.508. TAACTTTCGGATCACATGGTAT was tested, and the sensor-assay potency score (higher = more potent) was -1.15. TTTGATGATCCACTTGAGCAGA was tested, and the sensor-assay potency score (higher = more potent) was -0.465. ATCTAGTAGTTGAACAACCATT was tested, and the sensor-assay potency score (higher = more potent) was -1.39. Sequence TAGTTGAACAACCATTTCTCTA has a sensor-assay potency score (higher = more potent) of -1.08. For TTATAGGTGTACAAGAGTCTGT, the sensor-assay potency score (higher = more potent) was -0.536.

These sequences were tested against SRSF11 in the same assay as above. Conditions: shRNA.
Sequence TTGATCTTGAATGCCTTCTTTT has a sensor-assay potency score (higher = more potent) of -0.673. TACATCTTTATCACTCTCTGAT was tested, and the sensor-assay potency score (higher = more potent) was 0.584. TTAGGGACTGTGCTTCTCGTAC gave a sensor-assay potency score (higher = more potent) of -0.978. TTCCTCTTCATCATAATCCCGT was tested, and the sensor-assay potency score (higher = more potent) was 0.0321. Work on TCTTCTTGCTTGTTGATCGTTC yielded a sensor-assay potency score (higher = more potent) of 0.0447. For TAAGCTTCAGCAACTGATCTGC, the sensor-assay potency score (higher = more potent) was 0.509. For TTGCACTTCTAGAACGTCTGGC, the sensor-assay potency score (higher = more potent) was 0.928. Sequence TATCTGGTTCTATAGCAGCAGA has a sensor-assay potency score (higher = more potent) of -1.33. TAGAACGTGATCTTGATCTTGA was tested, and the sensor-assay potency score (higher = more potent) was 0.589. TAACAGGAGCTTTATAACCATT showed a sensor-assay potency score (higher = more potent) of -1.45.
